PubChem BioAssay (Tox21)
“And” between values parts separate entries of the source, which are not always exact repeats. Equal values may be shown once. Results filed as inconclusive are left out. Some compounds were tested as several samples or in several runs, with calls that do not always agree. The source made the active and inactive calls. Unless noted, the call rests on the fitted dose curve; in most records, active means well fitted curve in the direction sought with a large enough effect in the repeat runs; inconclusive means weak or mixed curves; inactive means no such curve, though single readings can be large; an effect the other way counts as inactive or inconclusive.

Legend:
[1] = qHTS assay for small molecule agonists of the p53 signaling pathway - cell viability (AID 651633; calls by dose curve; further: nearly all actives have a fitted effect of over 30% in size; further: potency means the concentration at half of the fitted maximal effect)
In short: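 p53RE-bla cells, seeded at 4,000 per well and rested 5 h at 37 C/5% CO2, received compounds in DMSO for 16 h at 37 C. CellTiter-Glo was then added, and luminescence was read after 30 min at room temperature to gauge cytotoxicity.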

[2] = qHTS assay for small molecules that induce genotoxicity in human embryonic kidney cells expressing luciferase-tagged ATAD5 - cell viability (AID 651634; calls by dose curve; further: nearly all actives have a fitted effect of over 25% in size; further: potency means the concentration at half of the fitted maximal effect)
In short: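 Seeding of 2,000 HEK293T ATAD5-luciferase cells per well preceded pin-tool compound transfer. Plates sat 15.5 hr at 37C under 5% CO2, then fluorescence was read after 30 min with CellTiter-Fluor.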

[3] = qHTS assay for small molecule disruptors of the mitochondrial membrane potential - cell viability (AID 720634; calls by dose curve; further: nearly all actives have a fitted effect of over 20% in size; further: potency means the concentration at half of the fitted maximal effect)
In short: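 Measuring cytotoxicity alongside mitochondrial potential, the screen quantified ATP by luminescence in HepG2 cells after 1 hr compound incubation and a 30 min room-temperature CellTiter-Glo step.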

[4] = qHTS assay for small molecule disruptors of the mitochondrial membrane potential (AID 720635); further: potency means the concentration at half of the fitted maximal effect
In short: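 HepG2 cells (2,000/well) attached overnight at 37C, then took compound for 1 hr at 37C, 5% CO2. Mito-MPS dye was added for 30 min; fluorescence was read at 490/535 nm (monomers) and 540/590 nm (aggregates).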

[5] = qHTS assay to test for compound auto fluorescence at 590 nm (red) in HepG2 cells (AID 720674)
In short: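 Rose Bengal sodium served as the red fluorophore standard. HepG2 monolayers (overnight attachment, MEM with 10% FBS) were exposed to test compounds for 1 hr at 37 C and read at Ex 540/Em 590 nm.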

[6] = qHTS assay to test for compound auto fluorescence at 535 nm (green) in HepG2 cells (AID 720675); further: potency means the concentration at half of the fitted maximal effect
[7] = qHTS assay to test for compound auto fluorescence at 460 nm (blue) in HEK293 cells (AID 720678)
In short: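 After cell attachment (4-5 hr, 37C), compounds were pinned onto HEK293 monolayers in 10% dialyzed FBS medium. The blue channel (405/460 nm) was read following overnight culture. Equivalency was calculated against triamterene.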

[8] = qHTS assay to test for compound auto fluorescence at 590 nm (red) in HEK293 cells (AID 720679)
In short: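 Plates of HEK293 cells (10% dialyzed FBS) are treated with 23 nL compound or DMSO vehicle after a 4-5 hr attachment period, incubated overnight at 37C, and read for red fluorescence at 540/590nm.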

[9] = qHTS assay to test for compound auto fluorescence at 535 nm (green) in HEK293 cells (AID 720680)
[10] = qHTS assay to test for compound auto fluorescence at 460 nm (blue) in HEK293 cell free culture (AID 720681)
In short: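 Test compounds were pinned into cell-free culture medium (DMEM with 10% FBS) and fluorescence was read directly at Ex/Em 405/460 nm. Signals were expressed as fluorescence equivalents of triamterene, with DMSO vehicle as control.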

[11] = qHTS assay to test for compound auto fluorescence at 535 nm (green) in HEK293 cell free culture (AID 720682)
In short: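 Green-channel intensity (Ex/Em 485/535 nm) was recorded from compound-treated wells containing only DMEM with 10% FBS. Fluorescein provided the equivalency standard.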

[12] = qHTS assay to test for compound auto fluorescence at 590 nm (red) in HEK293 cell free culture (AID 720683)
In short: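 Tox21 10K library compounds were pinned into cell-free DMEM with 10% FBS and fluorescence was read at excitation 540 nm. Activity is expressed as Rose Bengal sodium equivalency.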

[13] = qHTS assay to test for compound auto fluorescence at 590 nm (red) in HepG2 cell free culture (AID 720684)
In short: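 Measured in medium alone (MEM containing 10% FBS) following pintool addition of compound; emission at 590 nm with 540 nm excitation, referenced to Rose Bengal sodium.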

[14] = qHTS assay to test for compound auto fluorescence at 460 nm (blue) in HepG2 cell free culture (AID 720685)
In short: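 Compound (23 nL) or DMSO pinned into cell-free MEM with 10% FBS; blue fluorescence read at 405/460 nm excitation/emission, expressed as auto-fluorescence equivalency to triamterene.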

[15] = qHTS assay to test for compound auto fluorescence at 535 nm (green) in HepG2 cell free culture (AID 720686); further: potency means the concentration at half of the fitted maximal effect
[16] = qHTS assay to test for compound auto fluorescence at 460 nm (blue) in HepG2 cells (AID 720687)
In short: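 Cells (2,000/well in MEM with 10% FBS) attached overnight at 37 C, then were exposed to compound or DMSO for 1 hr at 37 C, 5% CO2. Fluorescence read at Ex/Em 405/460 nm, expressed as triamterene-equivalent signal.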

[17] = qHTS assay for small molecules that induce genotoxicity in human embryonic kidney cells expressing luciferase-tagged ATAD5 (AID 651632); further: nearly all actives have a fitted effect of over 15% in size; further: potency means the concentration at half of the fitted maximal effect
In short: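 Reporter cells (HEK293T) express luciferase-tagged ATAD5, a protein that accumulates after DNA damage. Treat 16 hr at 37C/5% CO2, add Amplite, wait 30 min at RT, and read luminescence.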

[18] = molecular target: Glucocorticoid receptor (Homo sapiens) (UniProt P04150); assay: qHTS assay to identify small molecule agonists of the glucocorticoid receptor (GR) signaling pathway (AID 720691; active means well fitted activation curve with a large enough effect in the signal ratio in the repeat runs, not every such curve was filed as active; the % refers to the signal ratio); settings: GR-bla HeLa, beta-lactamase reporter ratio, 18 h; activation: at 62.4 µM (top of the series)
Glucocorticoid receptor (Homo sapiens), sequence (P04150 whole entry, looked up): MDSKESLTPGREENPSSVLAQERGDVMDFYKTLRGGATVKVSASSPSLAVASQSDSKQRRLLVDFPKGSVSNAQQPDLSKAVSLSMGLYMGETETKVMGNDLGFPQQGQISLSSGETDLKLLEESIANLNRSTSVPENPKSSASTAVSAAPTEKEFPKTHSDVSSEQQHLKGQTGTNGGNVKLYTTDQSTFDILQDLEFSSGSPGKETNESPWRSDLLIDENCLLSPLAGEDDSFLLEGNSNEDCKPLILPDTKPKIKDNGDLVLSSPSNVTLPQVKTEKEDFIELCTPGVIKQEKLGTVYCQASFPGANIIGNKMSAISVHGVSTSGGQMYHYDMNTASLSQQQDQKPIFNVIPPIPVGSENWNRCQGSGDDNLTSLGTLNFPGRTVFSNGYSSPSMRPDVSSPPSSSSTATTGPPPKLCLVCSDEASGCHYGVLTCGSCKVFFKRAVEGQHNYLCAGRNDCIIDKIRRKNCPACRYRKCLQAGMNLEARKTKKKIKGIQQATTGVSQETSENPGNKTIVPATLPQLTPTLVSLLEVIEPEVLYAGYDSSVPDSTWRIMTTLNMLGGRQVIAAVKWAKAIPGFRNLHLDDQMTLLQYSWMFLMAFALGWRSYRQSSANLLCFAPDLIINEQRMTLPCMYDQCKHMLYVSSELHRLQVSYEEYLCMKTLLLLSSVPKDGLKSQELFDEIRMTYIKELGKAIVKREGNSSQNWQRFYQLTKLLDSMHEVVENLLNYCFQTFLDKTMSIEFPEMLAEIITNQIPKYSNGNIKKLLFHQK
In short: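 Reporter read-out: fluorescence intensity following 2 h room-temperature LiveBLAzer B/G FRET substrate loading. Prior step: GR-bla HeLa cells held 4 h, then treated 18 h at 37 C.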

[19] = molecular target: Glucocorticoid receptor (Homo sapiens) (UniProt P04150); assay: qHTS assay to identify small molecule antagonists of the glucocorticoid receptor (GR) signaling pathway (AID 720692; active means well fitted inhibition curve with a large enough effect in the signal ratio in the repeat runs, not every such curve was filed as active; the % refers to the signal ratio)
In short: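 Dexamethasone (5 nM final) stimulated a stably integrated GRE-beta-lactamase reporter in HeLa cells during 18 h co-incubation with compounds; signal was quantified as fluorescence intensity of B/G FRET substrate after 2 h.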
On the % scale 0 is the no-effect control and ±100 the full control effect; tags describe the fitted curve by direction and shape or compound fluorescence and quenching.

CC1=C(C(=O)OC(C)C)C(c2cccc([N+](=O)[O-])c2)C(C(=O)OC2CN(C(c3ccccc3)c3ccccc3)C2)=C(N)N1 (stereo not given)
inactive: Potency [5] | Potency [6] | Potency [7] | Potency [8] | outcome [9] | Potency [10] | outcome [11] | Potency [12] | Potency [13] | Potency [14] | Potency [15] | Potency [16]
active: Potency [1] 7.5 µM | Potency [2] 18.8 µM | Potency [3] 7.5 µM | Potency [4] 1.19 µM

CCCCCCCCCCCCCCCC(=O)OC[C@H](O)[C@H]1OC(=O)C(O)=C1O
inactive: Potency [17] | Potency [2] | Potency [3] | Potency [4] | Potency [5] | Potency [6] | Potency [7] | Potency [8] | outcome [9] | Potency [10] | outcome [11] | Potency [12] | Potency [13] | Potency [14] | Potency [15] | Potency [16]

CCCCCCCC/C=C/CCCCCCCC1=NCCN1CCO
active: Potency [1] 43.3 µM | Potency [3] 54.5 µM | Potency [4] 54.5 µM
inactive: Potency [17] | Potency [5] | Potency [6] | Potency [7] | outcome [9] | Potency [10] | outcome [11] | Potency [12] | Potency [13] | Potency [14] | Potency [15] | Potency [16]

Cc1c(C)c2c(c(C)c1OC(=O)CCC(=O)O)CC[C@@](C)(CCC[C@H](C)CCC[C@H](C)CCCC(C)C)O2
inactive: Potency [17] | Potency [1] | Potency [3] | Potency [5] | Potency [6] | Potency [7] | outcome [9] | Potency [10] | outcome [11] | Potency [12] | Potency [13] | Potency [14] | Potency [15] | Potency [16]

CCN(CCC#N)c1ccc(N=Nc2c(Cl)cc([N+](=O)[O-])cc2Cl)cc1
active: Potency [2] 54.5 µM | Potency [3] 19.3 µM
inactive: Potency [17] | Potency [5] | Potency [7] | Potency [8] | outcome [9] | Potency [10] | outcome [11] | Potency [12] | Potency [13] | Potency [15] | Potency [16] | Potency [18] | Potency [19]

CCCCCCCCCCCCc1ccc(O)cc1
inactive: Potency [17] | Potency [3] | Potency [5] | Potency [6] | Potency [7] | Potency [8] | Potency [10] | Potency [12] | Potency [13] | Potency [15] | Potency [16]
active: Potency [1] 24.3 µM | Potency [4] 2.73 µM

CCC1=C[C@@H]2CN(C1)Cc1c([nH]c3ccccc13)[C@@](C(=O)OC)(c1cc3c(cc1OC)N(C)[C@H]1[C@@](O)(C(=O)OC)[C@H](OC(C)=O)[C@]4(CC)C=CCN5CC[C@]31[C@@H]54)C2
active: Potency [17] 2.37 µM | Potency [2] 1.19 µM
inactive: Potency [3] | Potency [5] | Potency [7] | Potency [8] | outcome [9] | Potency [10] | outcome [11] | Potency [12] | Potency [13] | Potency [14] | Potency [15] | Potency [16] | Potency [18]

Nc1ccc2c3c(cccc13)-c1ccccc1-2
active: Potency [4] 4.91 µM | Potency [6] 39.8 µM | Potency [15] 39.8 µM [fluorescent]
inactive: Potency [17] | Potency [5] | Potency [8] | Potency [12] | Potency [13]

CC/C(=C(\c1ccc(O)cc1)c1ccc(OCCN(C)C)cc1)c1ccccc1
active: Potency [2] 61.3 µM | Potency [3] 68.7 µM | Potency [4] 24.4 µM
inactive: Potency [17] | Potency [5] | Potency [7] | Potency [8] | outcome [9] | Potency [10] | outcome [11] | Potency [12] | Potency [13] | Potency [14] | Potency [16]

CCCN(CCC)c1c([N+](=O)[O-])cc(C(F)(F)F)c(N)c1[N+](=O)[O-]
active: Potency [1] 30.5 µM | Potency [4] 4.31 µM
inactive: Potency [17] | Potency [5] | Potency [6] | Potency [7] | Potency [8] | outcome [9] | Potency [10] | outcome [11] | Potency [12] | Potency [13] | Potency [14] | Potency [15] | Potency [16]

NC(=NCCCCCCN=C(N)/N=C(\N)Nc1ccc(Cl)cc1)/N=C(\N)Nc1ccc(Cl)cc1
active: Potency [1] 38.2 µM [middle of 4 runs]
inactive: Potency [17] | Potency [3] | Potency [5] | Potency [6] | Potency [7] | Potency [8] | outcome [9] | Potency [10] | Potency [12] | Potency [13] | Potency [14] | Potency [16]

CCCCCCCCCCCCCCCC[N+](C)(C)CCN(Cc1ccc(OC)cc1)c1ncccn1
active: Potency [4] 11.4 µM
inactive: Potency [17] | Potency [2] | Potency [3] | fluorescence, relative to Rose Bengal [5] 0.0174% [at 18.6 µM] | fluorescence, % of fluorescein control [6] -0.0711% [at 18.6 µM] | fluorescence, % of triamterene [7] 0.0413% [at 18.6 µM] | fluorescence, % of fluorescent control [8] -0.0306% [at 18.6 µM] | fluorescence, % of fluorescent control [10] -0.0676% [at 18.6 µM] | activity change [11] -0.0015% [at 18.6 µM] | fluorescence, % of fluorescent control [12] -0.016% [at 18.6 µM] | fluorescence, % of Rose Bengal [13] 0.665% [at 18.6 µM] | fluorescence, % of fluorescent control [14] -0.0338% [at 18.6 µM] | fluorescence, % of fluorescein control [15] -0.0114% [at 18.6 µM] | fluorescence, % of fluorescent control [16] 0.0553% [at 18.6 µM] | Potency [18] | Potency [19]

Fc1ccc(C(c2ccc(F)cc2)N2CCN(C/C=C/c3ccccc3)CC2)cc1
active: Potency [1] 3.76 µM
inactive: Potency [17] | Potency [3] | Potency [5] | Potency [7] | Potency [8] | Potency [10] | outcome [11] | Potency [13] | Potency [14] | Potency [15] | Potency [16] | Potency [18]

O=C(Nc1cccc([N+](=O)[O-])c1)c1cc2ccccc2cc1O
active: Potency [1] 3.86 µM | Potency [4] 0.154 µM
inactive: Potency [17] | Potency [5] | Potency [7] | Potency [8] | outcome [9] | Potency [10] | outcome [11] | Potency [12] | Potency [13] | Potency [14] | Potency [15] | Potency [16]

Cc1ccc(O)c(C(C)(C)C)c1
active: Potency [3] 27.3 µM and 54.5 µM | Potency [4] 5.44 µM and 27.3 µM
inactive: Potency [17] | Potency [5] | Potency [6] | Potency [7] | Potency [8] | outcome [9] | Potency [10] | outcome [11] | Potency [12] | Potency [13] | Potency [14] | Potency [15] | Potency [16] | Potency [19]
54.4 µM (active) and inactive: Potency [1]
